Results: the supplement of paper PMC13380429

System: Vero E6 infected with SARS-CoV-2
Assay: inhibition of SARS-CoV-2 cytopathic effect; higher = more antiviral protection, active = above 15
Conditions: 48 h

Measured: inhibition of SARS-CoV-2 cytopathic effect

CC12CCC(C(=O)N(CCCCN3CCN(c4ccccn4)CC3)C1=O)C2(C)C (stereo not given) [piricapiron]
inactive: 1 nM -2.91% | 8.33 nM -0.34% | 100 nM -1.87% | 833.33 nM 0.95% | 10000 nM 1.64%

Cc1cc(C)c(N)c(C#Cc2cccc(F)c2)n1
inactive: 1 nM 1.69% | 8.33 nM -1.37% | 100 nM 0.6% | 833.33 nM 3.1% | 10000 nM 1.98%

Cc1nc(C)c(-c2ccc(C3CCC(CC(=O)O)CC3)cc2)nc1C(N)=O (stereo not given)
inactive: 1 nM 5.02% | 8.33 nM 2.17% | 100 nM 0.91% | 833.33 nM 3.12% | 10000 nM -3.42%

Cc1cc(NC(=O)C(c2ccccc2)N2CCCc3ccccc32)no1 (stereo not given)
inactive: 1 nM 0.33% | 8.33 nM -0.92% | 100 nM 1.85% | 833.33 nM 0.35% | 10000 nM 3.91%

CC(C)c1cc(CNc2nc(Nc3cc(C4CC4)[nH]n3)cc(N3CCN(C)CC3)n2)on1
inactive: 1 nM 0.13% | 8.33 nM 1.15% | 100 nM 0.48% | 833.33 nM -4.78% | 10000 nM -15%
